Experimental data published in PubChem BioAssay AID588852 (The Scripps Research Institute Molecular Screening Center, 2011).
Out of some 360,000 compounds screened, about 4,600 (1.3%) were called active.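 Rule for the calls: active = percent inhibition above its own plate's cutoff, namely the mean of that plate's compound wells plus 3 SD; inactive = the rest.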 Shown is part of a subset that was picked to be rich in actives.

Biological target: Muscarinic acetylcholine receptor M1 (Homo sapiens) (UniProt P11229)
Sequence (P11229 whole entry, looked up): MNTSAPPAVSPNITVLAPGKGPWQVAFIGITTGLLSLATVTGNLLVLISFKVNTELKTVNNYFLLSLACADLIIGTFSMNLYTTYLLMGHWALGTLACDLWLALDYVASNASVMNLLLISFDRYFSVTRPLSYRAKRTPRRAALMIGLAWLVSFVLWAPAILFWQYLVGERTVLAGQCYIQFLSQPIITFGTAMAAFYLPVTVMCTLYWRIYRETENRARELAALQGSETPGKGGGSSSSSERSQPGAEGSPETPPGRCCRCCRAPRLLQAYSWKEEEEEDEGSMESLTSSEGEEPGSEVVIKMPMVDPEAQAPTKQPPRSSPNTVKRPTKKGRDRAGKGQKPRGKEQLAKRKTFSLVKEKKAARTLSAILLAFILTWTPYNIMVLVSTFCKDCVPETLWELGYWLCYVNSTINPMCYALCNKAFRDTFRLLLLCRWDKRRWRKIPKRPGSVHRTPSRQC
Test: CHRM1 blockers of acetylcholine calcium response – CHO-K1 cells, Fluo-8 calcium fluorescence, 1536-well, primary screen (AID 588852);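 note: peak over basal fluorescence ratio during 140 s after agonist addition; 0% = ACh EC80 plus DMSO and 100% = DMSO alone without agonist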
Details: CHO-K1 hM1, Fluo-8 calcium fluorescence, ACh EC80 antagonist; at 3 µM; stronger effect = higher value

inhibition, inactive:
CC(C)c1ccc(N2CC(C(=O)Nc3nccs3)CC2=O)cc1 (stereo not given) 12.6%
C=CCN(c1ccc(Cl)cc1)S(=O)(=O)c1cccc(C(=O)OCC(=O)N(C)C)c1 -8.38%
Cc1cccc(CN2CCN(C3CN(Cc4cn(Cc5ccccc5F)nn4)S(=O)(=O)C3)CC2)c1 (stereo not given) -4.3%
O=C(Cn1cnc2ccccc2c1=O)NCC1COc2ccccc2O1 (stereo not given) -3.89%
CCOc1ccc(CCNC(=O)COC(=O)C2CCN(S(=O)(=O)c3ccccc3)CC2)cc1OCC -4.87%
COc1ccccc1CC(=O)Nc1ccc(S(=O)(=O)N2CCCC2)cc1 -9.64%
Cc1ccc(N(C(=O)c2sc(C)nc2C)C(C(=O)NC(C)(C)C)c2ccncc2)cc1 (stereo not given) -4.9%
CCCC(CNC(=O)COC(=O)C1=NNC(=O)CC1)c1ccc(Cl)cc1Cl (stereo not given) -6.04%
Cc1cc(C)cc(OCC(=O)OCC(=O)NC2CCCC2)c1 5.15%
CCc1nc2c(OCc3cccc(OC)c3)cccn2c1N(C)C(=O)C(C)C 5.18%
CSc1ccc(CNC(=O)C2(C)CCCN2C)cc1 (stereo not given) -11.7%
O=C(c1ccc2c(c1)N(Cc1ccc(F)cc1)C(=O)c1ccccc1S2(=O)=O)N1CCN(c2ccccn2)CC1 -3.64%
CC(C)c1nc2sc3c(c2c(=O)n1N)CC(C)(C)OC3 -0.09%
O=C(COc1ccccc1)Nc1nonc1NC(=O)COc1ccccc1 3.1%
NCCCNC(=S)NCCCN(Cc1ccc(Cl)cc1)c1ccc(Br)cn1 -0.49%
Oc1cccc2cc(-c3ccncc3)cnc12 -21.3%
C/C=C(\C)C(=O)NCCN1C2=NC[C@H](Cc3ccc(O)cc3)N2C[C@@H]1Cc1ccc(OC)cc1 -3.4%
COc1ccccc1-c1cnn2c(N3CCOCC3)cc(C)nc12 -0.68%
O=C(Nn1cnnc1)c1cc(Cl)ccc1Cl -9.41%
CCCOc1ccc(F)cc1-c1cc(C(=O)NCc2ccc(F)cc2)[nH]n1 1.58%
Cc1ccc(C(=O)Nc2ccc3c(c2)OCCO3)cc1S(=O)(=O)N1CCOCC1 -13.2%
Cc1ccccc1NC(=O)COc1cccc2c1CCNC2=O -7.58%
CN(C)/C=C(\C#N)C(=O)c1cccnc1Oc1ccc(F)cc1F -0.88%
C[N+]1(CC(O)COc2ccccc2)CCN(C(=O)c2ccc([N+](=O)[O-])cc2)CC1 (stereo not given) -2.65%
COc1ccccc1CNS(=O)(=O)c1cc(C(=O)NCc2ccccn2)c(Cl)cc1Cl 5.67%
O=C(Nc1cccc2ccccc12)c1[nH]c(-c2ccccc2)c2c1C(=O)N(C1CC1)C2=O -24.4%
CN1/C(=c2/s/c(=C3/C(=O)N(c4ccccc4)NC3=Nc3ccccc3)n(C)c2=O)C(C)(C)c2ccccc21 12.2%
CCOc1ccc(CN(Cc2ccco2)C(c2cccs2)c2nnnn2C(C)(C)C)cc1 (stereo not given) 18.8%
CC1CCC2(CC1)NC(=O)N(CC(=O)NCc1ccco1)C2=O (stereo not given) 16.7%
O=C(Nc1nnc([C@H]2C[C@H](O)[C@@H](CO)O2)s1)c1cccc(Cl)c1 -7.54%
CCOC(=O)/C(N=Nc1cc(C(=O)O)cc(C(=O)O)c1)=C(\O)CCl -12%
O=C(CCNc1n[nH]c(=O)[nH]c1=O)N/N=C\c1ccc(Br)cc1 -20%
CN1OC[C@@H]2CN(C(=O)c3cccnc3)[C@H](c3ccc(N4CCCCC4)cc3)C[C@@H]21 -0.12%
CC(C)(C)N1C(=O)c2c(C(=O)OCc3ccccc3)[nH]c(-c3ccccc3)c2C1=O -12.3%
COc1ccccc1N1CCN(c2ncnc3sc(C)c(-c4ccccc4)c23)CC1 -8.38%
CCOC(=O)c1ccccc1NS(=O)(=O)c1c(C)nc2sccn2c1=O 6.39%
Cc1ccc(S(=O)(=O)N2CCOCC2)cc1C(=O)NCc1ccc(F)cc1 9.1%
COc1cccc(NC(=O)COc2cccnc2[N+](=O)[O-])c1 -7.66%
C[C@@H]1CN([C@H](C)CO)C(=O)CCCn2nncc2CO[C@@H]1CN(C)S(=O)(=O)c1cccc(C#N)c1 -0.77%
CN(Cc1ccccc1)C(=O)c1ccc(COc2ccccc2)cc1 -0.5%
CC1(C)Cc2c(cnn2-c2cccc(F)c2)C(NC(=O)c2cc[n+]([O-])cc2)C1 (stereo not given) 9.23%
COc1cccc(NC(=O)CN(C)C(=O)CSCc2nc3scc(-c4cccs4)c3c(=O)[nH]2)c1 -1.71%
CSc1ccc(CN2C(=O)NC3(CCCCCC3)C2=O)cc1 8.79%
COCC(=O)N1CCCC(C(=O)c2ccc(C(F)(F)F)cc2)C1 (stereo not given) -12.9%
Cc1cccc(C)c1-n1nnnc1C(CCc1ccccc1)N1CCN(C/C=C/c2ccccc2)CC1 (stereo not given) -27.1%
CC12CCC(=O)C=C1CCC1C2C(O)CC2(C)C1CCC2(O)C(O)CO (stereo not given) -14.1%
COc1ccccc1NC(=O)COC(=O)c1ccccc1SCC(=O)N1CCCC1 -4.49%
CCOP(=O)(OCC)C(Cc1ccccc1)N=C(c1ccccc1)c1ccccc1 (stereo not given) -5.83%
CCCCn1nnnc1C(c1cccc(OC)c1OC)N1CCN(C/C=C/c2ccccc2)CC1 (stereo not given) 34.7%
COc1ccc(CCNC(=O)COC(=O)c2ccc[nH]c2=O)cc1 -7.65%
Cc1nc2c(OCC(=O)C(C)(C)C)cccn2c1N(C)Cc1cccs1 -8.77%
O=C(CN1CCN(c2ccccc2O)CC1)NC(=O)NCc1ccccc1 -3.68%
Cc1ccc(CC(=O)Nc2ccc(S(=O)(=O)N3CCOCC3)cc2)cc1C -11.9%
O=C(OCC(=O)N1CCc2ccccc21)C1CCCN1S(=O)(=O)c1ccc(Cl)cc1 (stereo not given) -8.54%
CCOc1ccc(CCN2C(=S)N([C@@H](CC(C)C)CN3CCC[C@@H]3CN3C(=S)NC[C@@H]3Cc3ccc(O)cc3)C[C@@H]2CC(C)C)cc1 5.64%
NC(=O)C1(N2CCCC2)CCN(Cc2ccccc2)CC1 2.73%
COc1ccc(-c2nc3c(s2)CCc2onc(-c4ccc(OC)cc4)c2-3)cc1 -8.59%
O=C(CCS(=O)(=O)c1ccccc1Cl)Nc1ccc(S(=O)(=O)Nc2ncccn2)cc1 -5.9%
CCOc1ccc(NC(=O)COc2ccc(S(=O)(=O)N3CCCC3)cc2)cc1 16%
CC(=O)Nc1ccc(-c2cn3cccnc3n2)cc1 -2.56%
Cc1ccc(S(=O)(=O)N2CC[C@H]3[C@@H](C2)C(=O)C[C@@H](c2ccccc2)N3S(=O)(=O)c2ccc(C)cc2)cc1 -2.99%
O=C(CC[C@H]1O[C@@H](n2ccc(=O)[nH]c2=O)[C@H](O)[C@@H]1O)N[C@H](Cc1ccccc1)C(=O)NCCCN1CCCC1=O -9.33%
NC(c1csc(NC(=O)Nc2ccccc2Oc2ccccc2)n1)c1ccccc1Cl (stereo not given) -3.63%
CC(=O)N[C@@H](C)C(=O)N1CCC(n2nccc2NC(=O)CCCc2ccccc2)CC1 -3.58%
Cc1ccccc1CN1C(=O)c2ccccc2Sc2ccc(C(=O)NCCCN3CCOCC3)cc21 -18.2%
CCOC1=C2[C@H]([C@H]3C(=O)N(c4ccccc4)C(=O)[C@H]3C1)[C@@H](c1ccccc1)N(S(=O)(=O)c1ccc(C)cc1)[C@H]2c1ccccc1 -3.55%
CCOC(=O)c1cccc(NC(=O)CN2C(=O)C3CC=CCC3C2=O)c1 (stereo not given) -6.58%
O=C1OC(Cc2ccccc2)C(c2ccccc2)C1=O (stereo not given) -4.64%
Cc1ccc(C)c(NC(=O)C(OC(=O)c2ccc(C)s2)c2ccccc2)c1 (stereo not given) -2.69%
O=C(N/N=C/c1ccc(OCC2COCCO2)cc1)c1ccc(Br)cc1 (stereo not given) -0.51%
CC1(c2cccc(Br)c2)NC(=O)N(CC(=O)NCCC2=CCCCC2)C1=O (stereo not given) -4.07%

inhibition, active:
CC(=O)Nc1ccc(CN2CCC(Oc3ccc(C(=O)N4CCCC4)cc3)CC2)cc1 53.8%
CCOC(=O)c1ccc(NC(=O)Cn2cnc3cc(C)c(C)cc32)cc1 37.4%
CCCOc1ccc(F)cc1-c1cc(C(=O)Nc2ccc(F)cc2)[nH]n1 34.5%
O=S(=O)(c1cccc(Cn2nnc(-c3ccc(F)cc3)n2)c1)N1CCOCC1 27.1%
CCCCCCC(O)(CCN1CCCCC1)c1ccccc1 (stereo not given) 98.8%
CCN(CC)CCn1c2c(c(SCC(=O)Nc3nc4ccccc4s3)nc1=O)CCCC2 42.1%
COc1ccccc1C(=O)Nc1ccnn1C1CCN(C(=O)C(C)(C)C)CC1 47.4%
O=c1[nH]c2ccccc2n1C1CCN(CCOc2ccccc2)CC1 78.4%
CCN1CCN(c2ccc([N+](=O)[O-])cc2C(=O)c2ccc(Cl)cc2)CC1 96.3%
O=C(CC(O)(C(F)(F)F)C(F)(F)F)Nc1ccc(Cl)c(Cl)c1 41.1%
O=C(CSc1nc2c(cnn2-c2ccc(F)cc2)c(=O)[nH]1)N1CCCCCC1 39.7%
OC(C#CCN1CCOCC1)(c1ccccc1)C1CCCCC1 (stereo not given) 50.9%
Cc1nc2c(OCc3ccc(Cl)cc3Cl)cccn2c1N(C)CC1CC1 43.8%
CCOc1ccc(CCNC(=O)COC(=O)C2CCN(c3ccc(C(F)(F)F)cn3)CC2)cc1OCC 38.9%
C=C(C)c1cccc(C(C)(C)NC(=O)NCCN(CC)CC)c1 82.6%
CCSC(C)CC1C/C(=N/O)c2c(C)noc2C1 (stereo not given) 46.6%
Cn1nc(C(F)(F)F)c(C(=O)Nc2cccc(C(F)(F)F)c2)c1SCc1ccc(Cl)cc1 45.3%
CC(=O)N1CCCc2cc(S(=O)(=O)N3CCCC(C(=O)N4CCN(c5cccc(Cl)c5)CC4)C3)ccc21 (stereo not given) 57.1%
Cc1ccccc1N1CCN(CCCOc2ccc3c(C)cc(=O)oc3c2)CC1 39.5%
